# The supplement of paper PMC8371130
# Where a name gives a salt, the structure may show the parent alone.
# System: HL-1
# Experiment: relative cell viability (CellTiter-Glo) vs DMSO control (% of DMSO control); higher = more viable cells
# Summary of the method: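 In 384-well plates, 1000 HL-1 mouse atrial cardiomyocytes per well were plated with compounds at 40, 200, 1000 or 5000 nM in 0.01% DMSO. Hypoxia at 1% O2 for 48 h began one day later and was followed by 24 h of reoxygenation, with parallel plates held in normoxia. CellTiter-Glo luminescence gave cell viability relative to vehicle-treated control cells.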
# [1] = oxygen condition: hypoxia 48 h (1% O2) + reoxygenation 24 h, 40 nM
# [2] = oxygen condition: hypoxia 48 h (1% O2) + reoxygenation 24 h, 200 nM
# [3] = oxygen condition: hypoxia 48 h (1% O2) + reoxygenation 24 h, 1000 nM
# [4] = oxygen condition: hypoxia 48 h (1% O2) + reoxygenation 24 h, 5000 nM
# [5] = oxygen condition: normoxia 72 h, 40 nM
# [6] = oxygen condition: normoxia 72 h, 200 nM
# [7] = oxygen condition: normoxia 72 h, 1000 nM
# [8] = oxygen condition: normoxia 72 h, 5000 nM
Compound,relative cell viability [1],relative cell viability [2],relative cell viability [3],relative cell viability [4],relative cell viability [5],relative cell viability [6],relative cell viability [7],relative cell viability [8]
COc1cc([C@@H]2c3cc4c(cc3[C@@H](O[C@@H]3O[C@@H]5CO[C@@H](c6cccs6)O[C@H]5[C@H](O)[C@H]3O)[C@H]3COC(=O)[C@H]23)OCO4)cc(OC)c1O [Teniposide],96.6,102,98.2,115,105,104,102,118
Nc1ccn([C@@H]2O[C@H](CO)[C@@H](O)C2(F)F)c(=O)n1 [Gemcitabine HCl],3.53,3.99,3.86,3.72,3.77,4.75,3.77,3.39
CC(=O)O[C@H]1CC[C@@]2(C)C(=CC[C@@H]3[C@@H]2CC[C@]2(C)C(c4cccnc4)=CC[C@@H]32)C1 [Abiraterone Acetate],104,103,101,117,97.2,99.2,102,115
Nc1nc(F)nc2c1ncn2[C@@H]1O[C@H](CO)[C@@H](O)[C@@H]1O [Fludarabine],104,101,107,109,101,107,104,83.7
C[N+](C)(C)C[C@H](O)CC(=O)[O-] [L-carnitine],102,104,103,113,101,107,102,107
Nc1ncn([C@@H]2O[C@H](CO)[C@@H](O)[C@H]2O)c(=O)n1 [Azacitidine],105,101,102,83,98.6,103,90.1,84.5
NC(=O)NO [Hydroxyurea],101,109,109,108,108,103,109,110
CCCCOc1cc(C(=O)OCCN(CC)CC)ccc1N [Oxybuprocaine HCl],106,106,108,108,103,102,113,112
N[C@H](Cc1ccccc1)C(=O)O [D-Phenylalanine],103,99.4,109,111,92,101,108,116
CN[C@H](CC(C)C)C(=O)N[C@H]1C(=O)N[C@@H](CC(N)=O)C(=O)N[C@H]2C(=O)N[C@H]3C(=O)N[C@H](C(=O)N[C@H](C(=O)O)c4cc(O)cc(O)c4-c4cc3ccc4O)[C@H](O)c3ccc(c(Cl)c3)Oc3cc2cc(c3O[C@@H]2O[C@H](CO)[C@@H](O)[C@H](O)[C@H]2O[C@H]2C[C@](C)(N)[C@H](O)[C@H](C)O2)Oc2ccc(cc2Cl)[C@H]1O [Vancomycin HCl],105,92.7,105,114,106,99.4,106,113
NC(=O)c1ncn([C@@H]2O[C@H](CO)[C@@H](O)[C@H]2O)n1 [Ribavirin],102,96.2,108,101,100,104,109,107
NC(CO)C(=O)NNCc1ccc(O)c(O)c1O (configuration not stated) [Benserazide],107,101,111,110,97.3,104,102,107
NC(=O)c1cccnc1 [Nicotinamide],95.4,97.2,98.5,104,96.7,103,95.5,102
CCC(NC(C)C)C(O)c1ccc(O)c(O)c1 (configuration not stated) [Isoetharine Mesylate],98.5,96.3,95.5,106,95.4,107,78.7,111
CCN1CC(CCN2CCOCC2)C(c2ccccc2)(c2ccccc2)C1=O (configuration not stated) [Doxapram HCl],102,104,100,107,116,103,106,112
CC1=C(/C=C/C(C)=C/C=C/C(C)=C/C=C/C=C(C)/C=C/C=C(C)/C=C/C2=C(C)CCCC2(C)C)C(C)(C)CCC1 [Beta Carotene],96.9,95.3,99.9,104,104,92.9,104,104
Nc1nc2ccc(OC(F)(F)F)cc2s1 [Riluzole],102,105,108,111,103,104,107,107
COc1ccc([C@H]2CNC(=O)C2)cc1OC1CCCC1 [S-(+)-Rolipram],103,92.3,89.4,90.4,95.6,101,98.7,103
O=c1[nH]c(=O)n(C2CCCO2)cc1F (configuration not stated) [Ftorafur],101,103,104,96.9,100,101,114,89.2
N=C(N)Nc1ccc(C(=O)Oc2ccc3cc(C(=N)N)ccc3c2)cc1 [Nafamostat mesylate],103,104,108,105,105,110,111,107
CCOC(=O)[C@H](CCc1ccccc1)N[C@H]1CCCN2CCC[C@@H](C(=O)O)N2C1=O [Cilazapril monohydrate],97.6,97.3,94.1,113,105,106,98.7,115
CCCNC(C)C(=O)Nc1ccccc1C (configuration not stated) [Prilocaine],96.7,101,105,104,92.2,92.1,92.3,97.4

Compound,relative cell viability [1],relative cell viability [2],relative cell viability [3],relative cell viability [4],relative cell viability [5],relative cell viability [6],relative cell viability [7],relative cell viability [8]
CCCCC(=O)N(Cc1ccc(-c2ccccc2-c2nnn[nH]2)cc1)[C@H](C(=O)O)C(C)C [Valsartan],104,97.5,80.6,51.6,98.1,95.6,93.8,45.1
OCC(CO)N[C@H]1C[C@](O)(CO)[C@@H](O)[C@H](O)[C@H]1O [Voglibose],109,117,113,113,105,114,116,115
CSc1ccc2c(c1)N(CCC1CCCCN1C)c1ccccc1S2 (configuration not stated) [Thioridazine HCl],101,108,101,107,98.9,101,98.7,108
COc1cc(OC)c(C(=O)CCCN2CCCC2)c(OC)c1 [Buflomedil HCl],101,99.7,100,114,108,103,105,114
O=C(O)C1=CO[C@@H](O[C@@H]2O[C@H](CO)[C@@H](O)[C@H](O)[C@H]2O)[C@@H]2C(CO)=CC[C@H]12 [Geniposidic acid],107,109,110,112,103,120,117,121
CCOc1cc(CC(=O)N[C@@H](CC(C)C)c2ccccc2N2CCCCC2)ccc1C(=O)O [Repaglinide],84.4,97.2,109,109,67.6,110,114,115
CN(c1nccc(=O)[nH]1)C1CCN(c2nc3ccccc3n2Cc2ccc(F)cc2)CC1 [Mizolastine],97.1,98.1,101,108,97.3,94.6,101,107
C#C[C@]1(OC(C)=O)CC[C@H]2[C@@H]3CCC4=C[C@@H](OC(C)=O)CC[C@@H]4[C@H]3CC[C@@]21C [Ethynodiol diacetate],97.7,103,113,111,104,110,104,116
Cn1nnc2c(C(N)=O)ncn2c1=O [Methazolastone],102,106,111,106,114,106,107,112
Cc1c(-c2ccccc2)oc2c(C(=O)OCCN3CCCCC3)cccc2c1=O [Flavoxate HCl],96.7,102,108,108,103,101,106,109
CN(C)C(=N)NC(=N)N [Metformin hydrochloride],98.4,104,105,109,105,96.6,104,109
O=C(O)c1cccnc1 [Niacin],107,107,98,109,110,111,106,93.9
CCCCCN(C)CCC(O)(P(=O)(O)O)P(=O)(O)O [Ibandronate sodium],100,95.3,93.1,91,99.9,99.4,92.6,84.4
COc1cc2nc(N(C)CCCNC(=O)C3CCCO3)nc(N)c2cc1OC (configuration not stated) [Alfuzosin hydrochloride],103,106,99.9,106,103,107,114,112
CC1=C(CC(=O)O)c2cc(F)ccc2/C1=C\c1ccc([S+](C)[O-])cc1 (configuration not stated) [Sulindac],104,105,106,61.2,103,101,108,113
CN1CCOC(c2ccccc2)c2ccccc2C1 (configuration not stated) [Nefopam HCl],95.1,74.3,43.9,93.2,60.3,45.5,44.4,68.8
Cc1nc2n(c(=O)c1CCN1CCC(c3noc4cc(F)ccc34)CC1)CCCC2O (configuration not stated) [Paliperidone],106,107,106,104,104,109,105,118
CCCC(CCC)C(=O)O [Divalproex sodium],98.3,109,102,111,99.9,106,106,118
CN(C)CCOC(C)(c1ccccc1)c1ccccn1 (configuration not stated) [Doxylamine Succinate],111,104,105,109,107,112,117,123
Nc1nc(Cl)nc2c1ncn2[C@H]1C[C@H](O)[C@@H](CO)O1 [Cladribine],76.2,30.7,6.18,4.06,55.5,21.9,5.2,4.23
N=C(N)N/N=C/c1c(Cl)cccc1Cl [Guanabenz acetate],96.3,113,105,99.1,101,99.6,98.7,98.9
Clc1ccc2c(c1)C(N1CCNCC1)=Nc1ccccc1O2 [Amoxapine],102,100,104,109,98.5,105,111,113
